# Biological target: T1, Methionyl-tRNA synthetase, putative (Leishmania donovani (strain BPK282A1)) (UniProt E9BF75)
# T1 sequence (whole entry): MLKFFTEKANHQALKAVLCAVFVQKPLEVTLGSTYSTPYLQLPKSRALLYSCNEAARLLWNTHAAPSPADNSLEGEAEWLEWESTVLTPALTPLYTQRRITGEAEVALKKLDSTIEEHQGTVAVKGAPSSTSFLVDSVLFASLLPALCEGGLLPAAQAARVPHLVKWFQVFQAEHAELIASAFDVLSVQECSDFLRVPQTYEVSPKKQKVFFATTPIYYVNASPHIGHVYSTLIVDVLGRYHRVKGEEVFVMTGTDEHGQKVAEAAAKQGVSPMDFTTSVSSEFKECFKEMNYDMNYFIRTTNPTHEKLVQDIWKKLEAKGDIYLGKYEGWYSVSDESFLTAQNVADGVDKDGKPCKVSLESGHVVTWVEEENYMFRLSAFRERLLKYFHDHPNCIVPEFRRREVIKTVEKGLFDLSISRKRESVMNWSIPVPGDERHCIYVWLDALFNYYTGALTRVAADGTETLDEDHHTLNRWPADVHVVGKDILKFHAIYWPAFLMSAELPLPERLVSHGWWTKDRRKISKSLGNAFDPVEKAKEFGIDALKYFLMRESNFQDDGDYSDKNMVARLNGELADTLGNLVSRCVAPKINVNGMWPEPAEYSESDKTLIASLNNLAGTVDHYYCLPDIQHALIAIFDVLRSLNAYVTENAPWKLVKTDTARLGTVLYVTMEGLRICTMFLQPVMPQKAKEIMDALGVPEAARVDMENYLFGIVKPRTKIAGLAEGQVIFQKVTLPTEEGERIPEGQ
# Experiment: Leishmania donovani Methionine tRNA synthetase (LdMetRS):v7. Dose response assay
# Format: functional
# Design: conc 80 nM, time 150 minutes
compound,measurement,setting,value
COc1cccc(-c2cc(C(F)(F)F)nc(N3CCOCC3)n2)c1,PXC50,MAX_EFFECT 8.510638298,< 4
same,PXC50,MAX_EFFECT 10.3626943,< 4
CNc1nc(CN2CCOCC2)nc2sc3c(c12)CCC(C)C3 (centres undefined),PXC50,MAX_EFFECT 4.668304668,< 4
same,PXC50,MAX_EFFECT 7.035175879,< 4
COc1ccc(NC[C@@H](N)CC(C)C)c(Oc2ccc(Cl)cc2)n1,PXC50,MAX_EFFECT 6.560636183,< 4
same,PXC50,MAX_EFFECT 6.651376147,< 4
COCCN(Cc1cnn(C)c1)c1nc(C)nc2sccc12,PXC50,MAX_EFFECT 10.70496084,< 4
same,PXC50,MAX_EFFECT 11.48825065,< 4
Nc1noc2ccc(-c3cnc4ccc(NCC5CC5)nn34)cc12,PXC50,MAX_EFFECT 32.56997455,< 4
same,PXC50,MAX_EFFECT 37.71929825,< 4
CCc1nc(NCCCOC)c2c3c(sc2n1)CCC3,PXC50,MAX_EFFECT 10.43256997,< 4
same,PXC50,MAX_EFFECT 14.35768262,< 4
CC(C)Nc1nc(Nc2ccc(F)c(F)c2)nc2c1cnn2C,PXC50,"BOTTOM 6.912856457, HILLSLOPE 1.265127605, MAX_EFFECT 60.96491228, TOP 58.85327881",5.32
same,PXC50,"BOTTOM 8.026516696, HILLSLOPE 1.466204418, MAX_EFFECT 55.47073791, TOP 58.34935066",5.27
same,PXC50,"BOTTOM 8.495247693, HILLSLOPE 1.610767227, MAX_EFFECT 62.64150943, TOP 64.37148882",5.22
Cn1ncc2c(NCCO)nc(NCCN3CCOCC3)nc21,PXC50,MAX_EFFECT 4.109589041,< 4
same,PXC50,MAX_EFFECT 10.0,< 4
same,PXC50,MAX_EFFECT 11.56069364,< 4
Cn1ncc2c(NCCn3cnnn3)nc(Nc3ccc(F)c(F)c3)nc21,PXC50,"BOTTOM 0.694813003, HILLSLOPE 0.766193094, MAX_EFFECT 55.16528926, TOP 100.0",4.46
same,PXC50,MAX_EFFECT 43.90715667,< 4
same,PXC50,MAX_EFFECT 44.05286344,< 4
COc1ccccc1C1(CNc2nnc(C)c(C)c2C#N)CCOCC1,PXC50,MAX_EFFECT 9.85915493,< 4
same,PXC50,MAX_EFFECT 18.33333333,< 4
CCc1cccc(Nc2nc(NCCO)c3cnn(C)c3n2)c1,PXC50,MAX_EFFECT 6.404958678,< 4
same,PXC50,MAX_EFFECT 25.11013216,< 4
same,PXC50,MAX_EFFECT 42.00385356,< 4
N[C@@H]1CCOc2c(Cl)cc(Cl)cc21,PXC50,MAX_EFFECT 3.676470588,< 2.7
same,PXC50,MAX_EFFECT 16.70480549,< 2.7
CS(=O)(=O)N1CCN(c2ccc3ccc(C(=O)NCCN4CCOCC4)cn23)CC1,PXC50,"BOTTOM 1.032447983, HILLSLOPE 3.01577023, MAX_EFFECT 61.72248804, TOP 62.04525005",4.88
same,PXC50,"BOTTOM -0.949038422, HILLSLOPE 2.220287811, MAX_EFFECT 68.73857404, TOP 70.86130279",4.83
Cc1noc(CCNC(=O)c2ccc3ccc(N4CCN(S(C)(=O)=O)CC4)n3c2)n1,PXC50,"BOTTOM 5.724020306, HILLSLOPE 2.592848239, MAX_EFFECT 58.13528336, TOP 58.43223286",4.74
same,PXC50,"BOTTOM -1.848364429, HILLSLOPE 1.849781613, MAX_EFFECT 52.63157895, TOP 54.86189083",4.91
Cn1ncc2c(NCCO)nc(NCc3cccnc3)nc21,PXC50,MAX_EFFECT 7.969639469,< 4
same,PXC50,MAX_EFFECT 8.113207547,< 4
same,PXC50,MAX_EFFECT 12.78538813,< 4
CC(C)(N)c1cc(Cl)cc(Cl)c1,PXC50,MAX_EFFECT 14.47084233,< 3
same,PXC50,MAX_EFFECT 21.86311787,< 3
Cc1c(C(=O)NC2CCCC2)ccc2ccc(N3CCN(S(C)(=O)=O)CC3)n12,PXC50,MAX_EFFECT 3.645833333,< 4
same,PXC50,MAX_EFFECT 10.0877193,< 4
Cc1nc(CN(C)C(=O)c2ccc(Cn3cnnn3)cc2)cs1,PXC50,MAX_EFFECT 1.360544218,< 4
same,PXC50,MAX_EFFECT 4.347826087,< 4
same,PXC50,MAX_EFFECT 4.72854641,< 4
CCNc1nc(CC)nc2sc(CC)cc12,PXC50,MAX_EFFECT 7.537688442,< 4
same,PXC50,MAX_EFFECT 11.05651106,< 4
O=C(NC1CCCC1)c1ccc2ccc(N3CCOCC3)n2c1,PXC50,"BOTTOM 3.55073469, HILLSLOPE 1.692539638, MAX_EFFECT 59.05660377, TOP 61.76844647",4.9
same,PXC50,"BOTTOM 4.599152337, HILLSLOPE 2.687600256, MAX_EFFECT 55.70776256, TOP 54.83275802",4.96
O=C(O)CC1COCCN1C(=O)C1(c2ccc(Cl)cc2)CCC1 (centres undefined),PXC50,MAX_EFFECT 1.360544218,< 4
same,PXC50,MAX_EFFECT 1.449275362,< 4
same,PXC50,MAX_EFFECT 4.378283713,< 4
CNc1nc(Nc2ccc(F)c(F)c2)nc2c1cnn2C,PXC50,"BOTTOM 0.870209489, HILLSLOPE 0.808254997, MAX_EFFECT 89.4026975, TOP 100.0",5.22
same,PXC50,"BOTTOM 6.300791226, HILLSLOPE 0.864616698, MAX_EFFECT 89.69957082, TOP 97.1703974",5.16
same,PXC50,"BOTTOM -2.296989521, HILLSLOPE 0.747850258, MAX_EFFECT 89.3111639, TOP 97.09484857",5.35
Cn1ncc2c(NCCn3cccn3)nc(Nc3ccc(F)c(F)c3)nc21,PXC50,MAX_EFFECT 33.72921615,< 4
same,PXC50,MAX_EFFECT 37.33905579,< 4
same,PXC50,MAX_EFFECT 41.9729207,< 4
O=S(=O)(NCCO)c1cccnc1Nc1cccc(C(F)(F)F)c1,PXC50,MAX_EFFECT 4.933586338,< 4
same,PXC50,MAX_EFFECT 12.19008264,< 4
same,PXC50,MAX_EFFECT 16.29955947,< 4
Cc1ncc(CCNc2nc(Nc3ccc(F)c(F)c3)nc3c2cnn3C)s1,PXC50,MAX_EFFECT 15.8490566,< 4
same,PXC50,MAX_EFFECT 21.03004292,< 4
same,PXC50,MAX_EFFECT 21.85273159,< 4
Cc1sc2nc(CN3CCOCC3)nc(NC3CC3)c2c1C,PXC50,MAX_EFFECT 8.673469388,< 4
same,PXC50,MAX_EFFECT 8.838383838,< 4
COC(=O)CNC(=O)c1cccc(C(=O)N(C)c2ccccc2)c1,PXC50,MAX_EFFECT 1.22591944,< 4
same,PXC50,MAX_EFFECT 1.449275362,< 4
same,PXC50,MAX_EFFECT -3.401360544,< 4
OCCNc1nc(Nc2ccc(F)c(F)c2)nc2[nH]ncc12,PXC50,"BOTTOM 3.46805435, HILLSLOPE 2.296919563, MAX_EFFECT 68.49315068, TOP 65.56498053",5.11
same,PXC50,"BOTTOM 8.366568489, HILLSLOPE 1.390922894, MAX_EFFECT 66.79316888, TOP 71.6605159",5.22
same,PXC50,"BOTTOM -5.242433447, HILLSLOPE 1.269255479, MAX_EFFECT 62.45283019, TOP 64.77487353",5.31

# Source: ChEMBL document CHEMBL3988442, “University of Dundee, Small-Polar-MMV Screening Library” (2021)
